Consider 35 compounds from PubChem BioAssay AID651640 (Broad Institute, 2012).

Hit rate of the full screen: of about 350,000 compounds, about 6,000 (1.7%) were called active. Not shown: some 5% with an inconclusive outcome. The full list was thinned out, with actives kept by preference. A number with no mark means an inactive call. Rule as the data show it: active = CPE inhibition above about 20% (passing the limit was not always enough); inconclusive = no clear call, values can overlap the other calls; tested in BHK-21 cells.

This assay in a line: inhibitors of DENV2 cytopathic effect, primary screen, cell-based, plate reader, single concentration (AID 651640).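 Also: 0% = median of neutral control wells and 100% = median of positive control wells.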 The settings on record: DENV2-infected cells, cytopathic effect rescue, at 9.99 µM, active compounds read high.
With `O=C(Cc1ccncc1)N1CCCCN2[C@@H](CO)[C@H](c3ccc(-c4ccncc4)cc3)[C@@H]2C1`, the CPE inhibition was 8.4%. For the compound `COC(=O)C1=C(c2ccc(F)cc2OCc2ccccc2)C[C@@H]2CC[C@H]1N2C(=O)NCc1ccc2[nH]ccc2c1`, the CPE inhibition is 5.56%.

Regarding `COc1cccc(-c2ccc([C@H]3[C@H]4CN(C(=O)Cc5ccncc5)CCCCN4[C@H]3CO)cc2)c1`, the CPE inhibition was 9.07%. For `O=C(NC(=S)N1C[C@H]2C[C@H](C1)c1cccc(=O)n1C2)c1ccc(F)cc1`, the CPE inhibition is -11.6%. `O=C(CCC(=O)N1C[C@H]2C[C@@H](C1)c1cccc(=O)n1C2)NCc1ccccc1C(F)(F)F`: the CPE inhibition was 25.4% (active).

As to `COc1ccccc1NC(=O)N1C[C@@H]2C[C@@H](C1)c1cccc(=O)n1C2`, the CPE inhibition is 7.15%. With `Cc1ccc(-n2c(C)cc(/C=C3\C(=O)NC(=O)N(C)C3=O)c2C)cc1C` the figure was -7.68%; with `COc1ccc2c(c1)NP(=S)(c1ccccc1)N2` (stereo not given), 1.27%; with `O=S(=O)(c1ccccc1)N1CCC2CCNC2C1` (stereo not given), -0.751%. The value for `C/C=C/c1ccc(C2[C@@H]3CN(S(C)(=O)=O)C[C@H]2N3)cc1` (stereo not given in full) was 62.5% (active); that for `c1cc2c(cc1[C@H]1OC[C@H]3[C@@H]1CO[C@@H]3c1ccc3c(c1)OCO3)OCO2` was -8.32%; that for `C/C=C/c1ccc(C2[C@@H]3CN(Cc4cncnc4)C[C@H]2N3)cc1` (stereo not given in full) was 3.65%. The value for `O=C(NCC1=C(c2ccc3ccccc3c2)C[C@@H]2CC[C@H]1N2Cc1ccco1)c1cccs1` was 0.357%. `COc1cccc(-c2ccc3n(c2=O)C[C@H]2[C@H](CO)[C@@H](C(=O)O)[C@@H]3N2C(=O)c2cnccn2)c1`: the CPE inhibition was 0.125%. Turning to `C[C@]12CCCCC1=CC(=O)C1C2CC[C@@]2(C)C1C[C@@H](F)[C@@H]2O` (stereo not given in full), the CPE inhibition is -4.28%. With `COc1cc(OC)cc(C(=O)NCCN2CCC3(CC2)C(=O)NCN3c2ccccc2)c1` the figure was 5.39%; with `C[C@]12CCC3C(CC[C@H]4[C@H](O)[C@H](O)CC[C@]34C)C1CCC2=O` (stereo not given in full), -1.57%; with `CC(C)CN1Cc2cc(N3CCCCC3)ccc2-n2nncc2C1`, -1.07%. `O=C(NC1CCCCC1)N1Cc2cc(N3CCCCC3)ccc2-n2nncc2C1`: the CPE inhibition is 18.7%. The value for `COC(=O)C1=C(c2ccc(F)cc2OCc2ccccc2)C[C@@H]2CC[C@H]1N2C(=O)NCc1ccc(C(C)(C)C)cc1` was -10.5%; that for `c1cc2c(cc1C1OCC3C(c4ccc5c(c4)OCO5)OCC13)OCO2` (stereo not given) was 62% (active).

On to `O=C(O)[C@H]1[C@H](CO)[C@H]2Cn3c(ccc(-c4ccccc4)c3=O)[C@@H]1N2S(=O)(=O)c1ccccc1F`, for which the CPE inhibition was 0.732%.

For the compound `COc1ccc(-c2ccc([C@H]3[C@H](CO)N4CCCCN(C(=O)Cc5ccncc5)C[C@@H]34)cc2)cc1`, the CPE inhibition was 40.9% (active). With `Cc1cc(/C=C2/C(=O)NC(=O)N(Cc3ccco3)C2=O)c(C)n1-c1ccc(C(=O)O)cc1` the figure was -3.34%.

On to `COC(=O)C1=C(c2ccc(F)cc2OCc2ccccc2)C[C@@H]2CC[C@H]1N2C(=O)NCc1ccc(Cl)cc1`, for which the CPE inhibition is 91% (active). The value for `O=C1/C(=C\c2ccc3c(c2)OCO3)N2CCC1CC2` was -2.2%; that for `COc1ccc(C2C=C(C)Oc3c2c(=O)oc2ccccc32)cc1OC` (stereo not given) was -10.4%.

`CCOC(=O)[C@]12Cc3cc(OC)ccc3[C@H]1N(C(C)C)C(=O)c1ccccc12`: the CPE inhibition was 28.6% (active).

`O=C(c1ccccc1)C(O)(CN1CCCCC1)c1ccccc1` (stereo not given): the CPE inhibition was 9.29%.

Turning to `COc1ccc(C#Cc2ccc([C@H]3[C@H](CO)N4CCCCN(C(=O)Cc5ccccc5)C[C@@H]34)cc2)cc1`, the CPE inhibition was -26.2%. With `CCOC(=O)[C@]12Cc3ccccc3[C@H]1N(C1CCCCC1)C(=O)c1cc(OC)ccc12` the figure was 12.6%. The value for `Cc1ccnc(-n2c(C)cc(/C=C3\C(=O)NC(=S)N(C)C3=O)c2C)c1` was 47.7% (active); that for `CC(=O)NCC1=C(c2ccc3ccccc3c2)C[C@@H]2CC[C@H]1N2Cc1ccco1` was -2.04%; that for `CS(=O)(=O)N1CCC2CCNC2C1` (stereo not given) was -6.24%. The value for `Clc1ccc([C@@H]2CC3CCC2N3)cn1` (stereo not given in full) was 2.65%.
